Columns and labels:
Assay in all cases: DAPPL (digital affinity profiling via proximity ligation, sequencing); 10 mM Tris-HCl pH 7.5, 50 mM NaCl, 1 mM DTT, 4% glycerol, room temperature, 30 min; GST-TFs on glutathione beads, 16-mer random dsDNA library, 0.1% formaldehyde crosslink after washing; high values mean tight binding
FEV = biological target: T1, FEV (Homo sapiens, UniProt Q99581 1-238); conditions: protein: recombinant; tags: N-terminal GST; dsDNA, one strand shown
T1 sequence: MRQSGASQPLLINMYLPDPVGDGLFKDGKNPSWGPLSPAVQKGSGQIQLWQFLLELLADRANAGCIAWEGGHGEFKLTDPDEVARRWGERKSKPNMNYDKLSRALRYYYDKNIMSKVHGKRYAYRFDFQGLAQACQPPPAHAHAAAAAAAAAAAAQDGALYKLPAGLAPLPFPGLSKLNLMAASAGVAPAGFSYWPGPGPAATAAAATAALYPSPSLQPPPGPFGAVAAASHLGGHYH
Outline: (§1)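 In yeast, human transcription factors were expressed with a GST fusion, then pulled down on glutathione beads and given DNA barcodes. Pooled with a tag-only sample, they were exposed to 200 nmole of a 16-mer random double-stranded DNA library (Tris/NaCl/DTT/glycerol buffer, room temperature, 30 min), washed, crosslinked with 0.1% formaldehyde, proximity-ligated using BsaI/T4 ligase for 1 h at 37 °C, PCR-amplified and read on an Illumina NextSeq500. Each hexamer's frequency of reads for a factor, divided by the matching frequency for the tag-only sample, gives the binding signal.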

ETV5 = ETV5 (Homo sapiens, UniProt P41161 1-510); conditions: protein: recombinant; tags: N-terminal GST; dsDNA, one strand shown
Outline: as §1

HSF1 = HSF1 (Homo sapiens, UniProt Q00613 1-529); conditions: protein: recombinant; tags: N-terminal GST; chain copies: 3; dsDNA, one strand shown
Outline: as §1

SPIC = biological target: T2, SPIC (Homo sapiens, UniProt Q8N5J4 1-248); conditions: protein: recombinant; tags: N-terminal GST; dsDNA, one strand shown
T2 sequence: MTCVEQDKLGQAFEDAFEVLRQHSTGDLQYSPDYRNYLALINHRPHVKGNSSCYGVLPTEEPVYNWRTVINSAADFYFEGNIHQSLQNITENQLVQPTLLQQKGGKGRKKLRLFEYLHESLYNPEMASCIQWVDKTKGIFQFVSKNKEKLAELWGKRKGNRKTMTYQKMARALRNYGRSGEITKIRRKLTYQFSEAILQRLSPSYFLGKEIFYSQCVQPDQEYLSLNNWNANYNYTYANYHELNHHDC
Outline: as §1

ELF4 = ELF4 (Homo sapiens, UniProt Q99607 1-663); conditions: protein: recombinant; tags: N-terminal GST; dsDNA, one strand shown
Outline: as §1

ELK4 = biological target: T3, ELK4 (Homo sapiens, UniProt P28324-2 1-405); conditions: protein: recombinant; tags: N-terminal GST; dsDNA, one strand shown
T3 sequence: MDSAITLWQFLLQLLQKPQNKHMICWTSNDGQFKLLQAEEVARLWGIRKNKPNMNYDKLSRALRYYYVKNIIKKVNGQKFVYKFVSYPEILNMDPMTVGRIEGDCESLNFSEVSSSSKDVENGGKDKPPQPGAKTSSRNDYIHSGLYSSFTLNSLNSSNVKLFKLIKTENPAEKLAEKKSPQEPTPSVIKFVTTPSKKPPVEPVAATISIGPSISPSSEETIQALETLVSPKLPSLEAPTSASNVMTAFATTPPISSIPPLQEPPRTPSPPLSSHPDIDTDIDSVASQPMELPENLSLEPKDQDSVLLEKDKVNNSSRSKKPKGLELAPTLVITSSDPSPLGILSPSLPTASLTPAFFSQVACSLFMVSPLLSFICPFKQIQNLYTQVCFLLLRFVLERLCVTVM
Outline: as §1

ETV2 = biological target: T4, ETV2 (Homo sapiens, UniProt O00321 1-342); conditions: protein: recombinant; tags: N-terminal GST; dsDNA, one strand shown
T4 sequence: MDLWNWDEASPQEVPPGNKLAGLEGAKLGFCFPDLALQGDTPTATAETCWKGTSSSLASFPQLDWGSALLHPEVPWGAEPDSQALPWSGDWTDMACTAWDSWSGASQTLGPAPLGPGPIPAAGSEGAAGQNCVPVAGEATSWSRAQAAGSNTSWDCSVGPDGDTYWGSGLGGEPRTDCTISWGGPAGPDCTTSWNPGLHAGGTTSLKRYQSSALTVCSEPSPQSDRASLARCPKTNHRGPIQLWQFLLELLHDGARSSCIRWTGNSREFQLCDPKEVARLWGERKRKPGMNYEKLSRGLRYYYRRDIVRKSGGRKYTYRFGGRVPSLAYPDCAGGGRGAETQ
Outline: as §1

ELF3 = biological target: T5, ELF3 (Homo sapiens, UniProt P78545 1-371); conditions: protein: recombinant; tags: N-terminal GST; dsDNA, one strand shown
T5 sequence: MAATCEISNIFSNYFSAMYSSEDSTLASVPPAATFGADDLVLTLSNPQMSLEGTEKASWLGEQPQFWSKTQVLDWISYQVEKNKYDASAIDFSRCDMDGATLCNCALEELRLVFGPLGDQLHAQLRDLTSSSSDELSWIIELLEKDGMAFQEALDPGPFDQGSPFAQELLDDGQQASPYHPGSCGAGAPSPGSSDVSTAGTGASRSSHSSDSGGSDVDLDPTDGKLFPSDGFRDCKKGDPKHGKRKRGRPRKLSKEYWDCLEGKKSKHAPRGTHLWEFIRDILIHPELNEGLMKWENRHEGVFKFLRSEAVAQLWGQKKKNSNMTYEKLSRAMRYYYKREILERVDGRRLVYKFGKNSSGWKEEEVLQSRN
Outline: as §1

CRX = CRX (Homo sapiens, UniProt O43186 1-299); conditions: protein: recombinant; tags: N-terminal GST; dsDNA, one strand shown
Outline: as §1

ETV1 = ETV1 (Homo sapiens, UniProt P50549 1-477); conditions: protein: recombinant; tags: N-terminal GST; dsDNA, one strand shown
Outline: as §1

ERF = biological target: T6, ERF (Homo sapiens, UniProt P50548 1-548); conditions: protein: recombinant; tags: N-terminal GST; dsDNA, one strand shown
T6 sequence: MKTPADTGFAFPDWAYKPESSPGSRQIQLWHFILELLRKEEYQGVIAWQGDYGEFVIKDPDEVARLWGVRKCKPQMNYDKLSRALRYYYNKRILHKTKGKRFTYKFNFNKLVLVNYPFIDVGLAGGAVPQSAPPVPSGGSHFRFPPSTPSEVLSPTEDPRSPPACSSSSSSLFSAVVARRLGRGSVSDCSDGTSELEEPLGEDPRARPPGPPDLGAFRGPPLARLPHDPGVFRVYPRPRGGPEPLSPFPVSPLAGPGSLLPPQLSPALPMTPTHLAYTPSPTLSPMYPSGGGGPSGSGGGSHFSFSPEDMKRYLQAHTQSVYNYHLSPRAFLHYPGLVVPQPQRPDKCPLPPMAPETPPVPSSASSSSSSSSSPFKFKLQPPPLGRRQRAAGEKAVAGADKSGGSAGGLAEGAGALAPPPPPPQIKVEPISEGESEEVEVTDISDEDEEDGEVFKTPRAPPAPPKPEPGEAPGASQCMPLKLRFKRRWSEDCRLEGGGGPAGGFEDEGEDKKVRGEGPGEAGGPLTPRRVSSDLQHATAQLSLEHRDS
Outline: as §1

ETV3L = biological target: T7, ETV3L (Homo sapiens, UniProt Q6ZN32 1-361); conditions: protein: recombinant; tags: N-terminal GST; dsDNA, one strand shown
T7 sequence: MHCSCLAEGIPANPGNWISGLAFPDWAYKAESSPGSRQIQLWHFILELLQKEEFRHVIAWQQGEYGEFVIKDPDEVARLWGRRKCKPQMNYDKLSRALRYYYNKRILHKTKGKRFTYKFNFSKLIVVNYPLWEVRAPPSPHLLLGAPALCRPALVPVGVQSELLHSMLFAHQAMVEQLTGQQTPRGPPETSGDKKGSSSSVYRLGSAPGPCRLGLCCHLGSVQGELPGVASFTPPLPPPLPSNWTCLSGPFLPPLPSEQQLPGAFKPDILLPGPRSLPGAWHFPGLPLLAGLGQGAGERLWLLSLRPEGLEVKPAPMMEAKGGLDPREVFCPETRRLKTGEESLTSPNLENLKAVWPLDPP
Outline: as §1

ETS2 = biological target: T8, ETS2 (Homo sapiens, UniProt P15036 1-469); conditions: protein: recombinant; tags: N-terminal GST; dsDNA, one strand shown
T8 sequence: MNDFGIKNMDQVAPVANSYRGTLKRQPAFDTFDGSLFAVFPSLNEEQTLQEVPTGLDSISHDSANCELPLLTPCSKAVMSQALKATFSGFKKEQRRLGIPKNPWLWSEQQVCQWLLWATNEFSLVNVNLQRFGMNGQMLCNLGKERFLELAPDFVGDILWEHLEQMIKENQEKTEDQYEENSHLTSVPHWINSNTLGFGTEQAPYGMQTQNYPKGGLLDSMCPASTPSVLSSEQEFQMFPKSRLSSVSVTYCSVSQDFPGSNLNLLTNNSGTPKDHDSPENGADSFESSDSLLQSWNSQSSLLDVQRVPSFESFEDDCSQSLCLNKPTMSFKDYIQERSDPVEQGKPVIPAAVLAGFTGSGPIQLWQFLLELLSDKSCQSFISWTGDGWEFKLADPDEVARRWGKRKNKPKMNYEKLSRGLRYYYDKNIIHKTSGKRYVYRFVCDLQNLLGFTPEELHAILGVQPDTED
Outline: as §1

SPDEF = biological target: T9, SPDEF (Homo sapiens, UniProt O95238 1-335); conditions: protein: recombinant; tags: N-terminal GST; dsDNA, one strand shown
T9 sequence: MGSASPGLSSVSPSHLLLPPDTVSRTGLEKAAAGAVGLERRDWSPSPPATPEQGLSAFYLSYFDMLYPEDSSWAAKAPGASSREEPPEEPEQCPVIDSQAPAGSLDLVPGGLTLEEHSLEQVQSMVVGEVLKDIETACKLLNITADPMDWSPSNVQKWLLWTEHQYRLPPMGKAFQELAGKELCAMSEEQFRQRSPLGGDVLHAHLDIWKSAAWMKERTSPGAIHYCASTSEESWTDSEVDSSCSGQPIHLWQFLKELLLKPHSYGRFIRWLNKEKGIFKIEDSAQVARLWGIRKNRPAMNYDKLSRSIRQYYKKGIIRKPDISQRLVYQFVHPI
Outline: as §1

ETV7 = biological target: T10, ETV7 (Homo sapiens, UniProt Q9Y603 1-341); conditions: protein: recombinant; tags: N-terminal GST; dsDNA, one strand shown
T10 sequence: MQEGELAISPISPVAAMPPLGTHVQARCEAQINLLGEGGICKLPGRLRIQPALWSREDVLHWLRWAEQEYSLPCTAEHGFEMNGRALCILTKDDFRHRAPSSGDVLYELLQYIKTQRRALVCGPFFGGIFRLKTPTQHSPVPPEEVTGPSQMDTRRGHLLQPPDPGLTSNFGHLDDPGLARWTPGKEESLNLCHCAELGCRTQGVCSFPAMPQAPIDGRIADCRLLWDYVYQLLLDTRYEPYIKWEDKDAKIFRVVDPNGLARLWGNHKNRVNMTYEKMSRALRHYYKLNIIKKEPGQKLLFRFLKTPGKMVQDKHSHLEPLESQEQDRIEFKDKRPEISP
Outline: as §1

ELF5 = biological target: T11, ELF5 (Homo sapiens, UniProt Q9UKW6-2 1-255); conditions: protein: recombinant; tags: N-terminal GST; dsDNA, one strand shown
T11 sequence: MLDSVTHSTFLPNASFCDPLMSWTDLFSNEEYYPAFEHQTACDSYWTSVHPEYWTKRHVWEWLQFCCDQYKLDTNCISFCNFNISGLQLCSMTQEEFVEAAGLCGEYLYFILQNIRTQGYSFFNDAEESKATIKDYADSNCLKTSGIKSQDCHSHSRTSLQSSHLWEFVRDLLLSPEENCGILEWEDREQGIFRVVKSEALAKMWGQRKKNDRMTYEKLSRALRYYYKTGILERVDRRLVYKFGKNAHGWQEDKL
Outline: as §1

ETV3 = biological target: T12, ETV3 (Homo sapiens, UniProt P41162-2 1-143); conditions: protein: recombinant; tags: N-terminal GST; dsDNA, one strand shown
T12 sequence: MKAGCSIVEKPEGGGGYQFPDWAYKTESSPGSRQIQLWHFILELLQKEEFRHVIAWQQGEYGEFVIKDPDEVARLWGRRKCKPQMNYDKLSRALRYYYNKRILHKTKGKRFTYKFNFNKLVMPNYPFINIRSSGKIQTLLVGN
Outline: as §1

ETV6 = ETV6 (Homo sapiens, UniProt P41212 1-452); conditions: protein: recombinant; tags: N-terminal GST; dsDNA, one strand shown
Outline: as §1

Sequence of ETV1 (P50549 whole entry): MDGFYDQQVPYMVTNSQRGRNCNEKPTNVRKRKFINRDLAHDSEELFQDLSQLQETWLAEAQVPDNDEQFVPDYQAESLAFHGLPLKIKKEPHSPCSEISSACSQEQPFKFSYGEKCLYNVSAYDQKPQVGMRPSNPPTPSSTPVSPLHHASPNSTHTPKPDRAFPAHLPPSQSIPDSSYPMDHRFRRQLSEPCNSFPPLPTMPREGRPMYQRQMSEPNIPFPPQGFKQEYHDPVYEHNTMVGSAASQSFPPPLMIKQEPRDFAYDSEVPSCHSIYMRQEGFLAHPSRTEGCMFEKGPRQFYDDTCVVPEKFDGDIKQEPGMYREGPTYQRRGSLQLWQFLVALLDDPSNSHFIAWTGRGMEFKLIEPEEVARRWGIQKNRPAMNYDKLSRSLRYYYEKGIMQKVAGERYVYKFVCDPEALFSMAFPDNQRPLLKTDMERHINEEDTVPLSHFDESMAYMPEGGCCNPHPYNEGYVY
Sequence of ELF4 (Q99607 whole entry): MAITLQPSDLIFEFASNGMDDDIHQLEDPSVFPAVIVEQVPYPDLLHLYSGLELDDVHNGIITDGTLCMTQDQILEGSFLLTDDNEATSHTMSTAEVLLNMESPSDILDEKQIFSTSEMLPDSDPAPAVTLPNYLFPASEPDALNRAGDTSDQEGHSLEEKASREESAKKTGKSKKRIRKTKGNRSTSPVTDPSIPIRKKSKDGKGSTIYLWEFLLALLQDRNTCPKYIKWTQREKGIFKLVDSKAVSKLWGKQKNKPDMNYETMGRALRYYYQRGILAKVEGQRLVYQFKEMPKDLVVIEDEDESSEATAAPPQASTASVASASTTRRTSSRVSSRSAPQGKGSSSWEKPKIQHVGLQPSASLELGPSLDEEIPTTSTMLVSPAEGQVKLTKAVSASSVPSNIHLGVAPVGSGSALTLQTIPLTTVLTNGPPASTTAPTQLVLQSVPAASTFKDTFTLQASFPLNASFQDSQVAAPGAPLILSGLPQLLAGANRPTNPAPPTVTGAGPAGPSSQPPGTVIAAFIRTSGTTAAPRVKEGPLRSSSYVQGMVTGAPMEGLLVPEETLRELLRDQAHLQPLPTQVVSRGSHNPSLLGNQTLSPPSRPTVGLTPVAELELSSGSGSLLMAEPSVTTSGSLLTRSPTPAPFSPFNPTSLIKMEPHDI
Sequence of CRX (O43186 whole entry): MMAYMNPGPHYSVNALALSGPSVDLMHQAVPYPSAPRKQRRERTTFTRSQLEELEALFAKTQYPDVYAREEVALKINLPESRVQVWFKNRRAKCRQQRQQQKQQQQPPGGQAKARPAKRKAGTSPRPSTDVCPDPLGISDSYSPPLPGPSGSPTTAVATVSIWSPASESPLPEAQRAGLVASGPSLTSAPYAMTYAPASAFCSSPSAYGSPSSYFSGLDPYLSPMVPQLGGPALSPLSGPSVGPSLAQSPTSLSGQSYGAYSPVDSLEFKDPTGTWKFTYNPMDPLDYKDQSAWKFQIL
Sequence of HSF1 (Q00613 whole entry): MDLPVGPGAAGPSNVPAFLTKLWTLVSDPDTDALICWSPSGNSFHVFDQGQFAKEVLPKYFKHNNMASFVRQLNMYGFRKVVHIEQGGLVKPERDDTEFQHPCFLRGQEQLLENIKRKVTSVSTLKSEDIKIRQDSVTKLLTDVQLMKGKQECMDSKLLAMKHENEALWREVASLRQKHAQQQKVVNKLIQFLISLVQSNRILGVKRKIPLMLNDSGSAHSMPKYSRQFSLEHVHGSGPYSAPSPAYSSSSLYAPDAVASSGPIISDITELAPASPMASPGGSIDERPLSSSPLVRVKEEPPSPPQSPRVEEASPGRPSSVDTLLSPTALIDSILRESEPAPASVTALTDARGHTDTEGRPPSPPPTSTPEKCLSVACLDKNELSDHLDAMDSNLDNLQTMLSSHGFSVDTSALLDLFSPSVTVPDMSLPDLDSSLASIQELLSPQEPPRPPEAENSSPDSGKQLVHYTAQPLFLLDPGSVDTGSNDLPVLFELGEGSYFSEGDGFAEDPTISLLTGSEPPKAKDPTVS
Sequence of ETV6 (P41212 whole entry): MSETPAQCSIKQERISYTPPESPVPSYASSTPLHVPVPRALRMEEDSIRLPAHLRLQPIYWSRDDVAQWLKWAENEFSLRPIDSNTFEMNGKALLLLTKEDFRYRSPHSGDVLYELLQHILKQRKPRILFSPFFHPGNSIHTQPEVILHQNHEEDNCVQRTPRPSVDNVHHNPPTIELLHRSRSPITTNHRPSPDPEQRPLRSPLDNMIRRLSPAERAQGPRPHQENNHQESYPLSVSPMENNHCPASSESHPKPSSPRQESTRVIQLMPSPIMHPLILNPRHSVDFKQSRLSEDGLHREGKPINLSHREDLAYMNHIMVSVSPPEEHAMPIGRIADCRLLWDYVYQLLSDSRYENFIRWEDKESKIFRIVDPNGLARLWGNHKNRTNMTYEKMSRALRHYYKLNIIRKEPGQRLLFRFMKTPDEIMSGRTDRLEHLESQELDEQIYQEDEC
Sequence of ETV5 (P41161 whole entry): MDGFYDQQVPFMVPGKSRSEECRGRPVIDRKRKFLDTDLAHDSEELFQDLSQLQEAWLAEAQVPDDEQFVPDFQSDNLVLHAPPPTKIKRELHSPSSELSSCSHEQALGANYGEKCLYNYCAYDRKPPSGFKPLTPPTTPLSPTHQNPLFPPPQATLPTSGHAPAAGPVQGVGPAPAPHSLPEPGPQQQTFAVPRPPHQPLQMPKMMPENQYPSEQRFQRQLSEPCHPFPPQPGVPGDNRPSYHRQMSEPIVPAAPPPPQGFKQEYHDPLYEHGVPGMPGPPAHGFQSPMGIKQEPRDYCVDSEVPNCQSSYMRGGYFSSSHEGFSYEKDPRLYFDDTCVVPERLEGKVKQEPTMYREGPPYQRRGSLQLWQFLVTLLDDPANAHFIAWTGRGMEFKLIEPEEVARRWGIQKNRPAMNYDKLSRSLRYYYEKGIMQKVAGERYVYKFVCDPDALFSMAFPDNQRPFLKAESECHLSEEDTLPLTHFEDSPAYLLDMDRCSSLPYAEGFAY

Sequence: GCTACT
- binding signal (FEV): 1.43 fold enrichment (6-mer frequency, TF over GST control)
- binding signal (ETV5): 1.39 fold enrichment (6-mer frequency, TF over GST control)
- binding signal (HSF1): 1.07 fold enrichment (6-mer frequency, TF over GST control)
- binding signal (SPIC): 1.3 fold enrichment (6-mer frequency, TF over GST control)
- binding signal (ELF4): 1.28 fold enrichment (6-mer frequency, TF over GST control)
- binding signal (ELK4): 1.38 fold enrichment (6-mer frequency, TF over GST control)
- binding signal (ETV2): 1.17 fold enrichment (6-mer frequency, TF over GST control)
- binding signal (ELF3): 1.47 fold enrichment (6-mer frequency, TF over GST control)
- binding signal (CRX): 1.09 fold enrichment (6-mer frequency, TF over GST control)
- binding signal (ETV1): 1.32 fold enrichment (6-mer frequency, TF over GST control)
- binding signal (ERF): 1.52 fold enrichment (6-mer frequency, TF over GST control)
- binding signal (ETV3L): 1.2 fold enrichment (6-mer frequency, TF over GST control)
- binding signal (ETS2): 1.39 fold enrichment (6-mer frequency, TF over GST control)
- binding signal (SPDEF): 1.27 fold enrichment (6-mer frequency, TF over GST control)
- binding signal (ETV7): 1.33 fold enrichment (6-mer frequency, TF over GST control)
- binding signal (ELF5): 1.2 fold enrichment (6-mer frequency, TF over GST control)
- binding signal (ETV3): 1.19 fold enrichment (6-mer frequency, TF over GST control)
- binding signal (ETV6): 1.38 fold enrichment (6-mer frequency, TF over GST control)
